From paper PMC5700166
Residue numbers refer to the chain shown, from its start.

Columns and labels:
Experiment in all cases: protein-binding microarray (PBM); PBM: ~300 nM protein, 6 mM HEPES pH 7.8, 80 mM KCl, 0.5 mM EDTA, 0.5 mM EGTA, 6% glycerol, 35 ng/ul poly-dIdC, 1% milk, 1 h, room temperature; Ap Aiptasia and Nv Nematostella (sea anemones) / Co Capsaspora / Aq Amphimedon (sponge) / Dm Drosophila / Hu human; RHD is the Rel homology domain; high values mean tight binding
Conditions in all cases: dsDNA, one strand shown
GST-Ap-NF-kB RHD = biological target: T1, GST-Ap-NF-kB RHD (Exaiptasia pallida (Aiptasia), UniProt A0A913YAJ5 2-422)
T1 sequence: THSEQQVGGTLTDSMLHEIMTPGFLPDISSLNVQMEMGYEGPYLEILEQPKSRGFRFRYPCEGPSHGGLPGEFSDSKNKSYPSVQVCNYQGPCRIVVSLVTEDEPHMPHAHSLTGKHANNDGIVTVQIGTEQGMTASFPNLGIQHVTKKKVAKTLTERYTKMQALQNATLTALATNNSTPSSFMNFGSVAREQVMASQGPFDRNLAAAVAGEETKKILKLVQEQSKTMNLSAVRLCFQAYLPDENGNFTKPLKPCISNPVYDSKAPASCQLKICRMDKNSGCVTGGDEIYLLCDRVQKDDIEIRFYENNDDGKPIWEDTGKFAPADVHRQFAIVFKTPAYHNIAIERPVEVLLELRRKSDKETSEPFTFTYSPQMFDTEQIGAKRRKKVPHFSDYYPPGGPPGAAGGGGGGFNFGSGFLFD

[1] = biological target: T2, GST-Nv-NF-kB (Cys allele) (Nematostella vectensis, UniProt E5G601 2-411)
T2 sequence: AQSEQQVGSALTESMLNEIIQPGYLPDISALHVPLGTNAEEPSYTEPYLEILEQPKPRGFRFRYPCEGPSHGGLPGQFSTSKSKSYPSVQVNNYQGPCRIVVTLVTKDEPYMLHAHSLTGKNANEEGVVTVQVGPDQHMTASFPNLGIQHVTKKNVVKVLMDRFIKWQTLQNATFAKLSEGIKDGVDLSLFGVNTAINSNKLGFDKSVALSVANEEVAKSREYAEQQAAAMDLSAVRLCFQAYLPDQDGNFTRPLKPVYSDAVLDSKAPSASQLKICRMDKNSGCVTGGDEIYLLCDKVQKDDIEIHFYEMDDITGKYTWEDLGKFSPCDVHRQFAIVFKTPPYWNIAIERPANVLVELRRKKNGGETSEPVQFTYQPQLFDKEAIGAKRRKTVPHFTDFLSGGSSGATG

[2] = biological target: T3, GST-Nv-NF-kB (Ser allele) (Nematostella vectensis, UniProt A7UNT2 2-411)
T3 sequence: T2 sequence with Q21R, C66S, S207N, E215Q, V217A, E225K, A268E, D399E

GST-Dm-Relish = biological target: T4, GST-Dm-Relish (Drosophila melanogaster, UniProt Q94527 99-473)
T4 sequence: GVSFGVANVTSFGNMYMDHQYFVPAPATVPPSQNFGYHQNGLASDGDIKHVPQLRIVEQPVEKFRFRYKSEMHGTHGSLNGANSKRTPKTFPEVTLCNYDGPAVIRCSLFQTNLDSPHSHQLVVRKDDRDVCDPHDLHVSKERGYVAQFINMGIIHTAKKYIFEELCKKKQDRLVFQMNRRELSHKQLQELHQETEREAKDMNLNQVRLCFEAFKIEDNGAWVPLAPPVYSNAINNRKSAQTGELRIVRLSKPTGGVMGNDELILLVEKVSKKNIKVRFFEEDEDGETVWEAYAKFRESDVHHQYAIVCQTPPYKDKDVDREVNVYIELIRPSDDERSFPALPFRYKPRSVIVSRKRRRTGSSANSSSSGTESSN

GST-Aq-NF-kB = biological target: T5, GST-Aq-NF-kB (Amphimedon queenslandica, UniProt A9Y5G7 2-389)
T5 sequence: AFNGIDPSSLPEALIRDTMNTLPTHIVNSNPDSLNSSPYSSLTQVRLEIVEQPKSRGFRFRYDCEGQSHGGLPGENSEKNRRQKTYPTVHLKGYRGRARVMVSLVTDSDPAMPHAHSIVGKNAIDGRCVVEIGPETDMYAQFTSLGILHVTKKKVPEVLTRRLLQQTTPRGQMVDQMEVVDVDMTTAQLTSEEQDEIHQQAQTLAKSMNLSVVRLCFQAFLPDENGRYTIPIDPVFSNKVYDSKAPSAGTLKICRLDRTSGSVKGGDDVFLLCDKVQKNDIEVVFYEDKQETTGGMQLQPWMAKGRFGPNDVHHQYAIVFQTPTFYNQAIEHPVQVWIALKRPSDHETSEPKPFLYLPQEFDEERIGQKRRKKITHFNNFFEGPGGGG

GST-Hu-p50 = GST-Hu-p50 (Homo sapiens, UniProt P19838 7-356)
GST-Co-NF-kB = biological target: T6, GST-Co-NF-kB (Capsaspora owczarzaki, UniProt F1ARL5 200-546)
T6 sequence: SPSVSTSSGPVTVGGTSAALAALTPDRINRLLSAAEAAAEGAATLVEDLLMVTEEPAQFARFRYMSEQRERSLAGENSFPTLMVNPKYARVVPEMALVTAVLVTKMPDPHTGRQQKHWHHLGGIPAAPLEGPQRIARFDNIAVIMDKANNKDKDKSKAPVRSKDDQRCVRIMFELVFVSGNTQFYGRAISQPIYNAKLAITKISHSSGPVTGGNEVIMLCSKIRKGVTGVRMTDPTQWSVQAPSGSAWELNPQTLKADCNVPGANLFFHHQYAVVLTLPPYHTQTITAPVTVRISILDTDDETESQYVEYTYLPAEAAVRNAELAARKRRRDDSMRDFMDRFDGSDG

GST-Hu-p50, sequence (P19838 7-356): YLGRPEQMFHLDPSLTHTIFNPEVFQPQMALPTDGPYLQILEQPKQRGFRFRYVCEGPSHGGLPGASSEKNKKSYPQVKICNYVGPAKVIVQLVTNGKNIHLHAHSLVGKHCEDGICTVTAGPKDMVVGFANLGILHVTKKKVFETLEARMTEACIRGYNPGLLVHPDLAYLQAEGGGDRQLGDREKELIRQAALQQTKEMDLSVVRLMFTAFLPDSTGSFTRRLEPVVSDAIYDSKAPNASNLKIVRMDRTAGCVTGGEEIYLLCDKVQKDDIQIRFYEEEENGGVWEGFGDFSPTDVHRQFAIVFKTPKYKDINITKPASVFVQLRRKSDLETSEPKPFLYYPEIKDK

Sequence | binding signal (GST-Ap-NF-kB RHD) [z-score] | binding signal [1] [z-score] | binding signal [2] [z-score] | binding signal (GST-Dm-Relish) [z-score] | binding signal (GST-Aq-NF-kB) [z-score] | binding signal (GST-Hu-p50) [z-score] | binding signal (GST-Co-NF-kB) [z-score]
CCGATTAACATCACGGGATTTCGTGATGTTAATCGGGTCTTGATTCGCTTGACGCTGCTG | 1.77 | 1.88 | 1.43 | 3.68 | 1.91 | 2.12 | 
CCGATTAACATCAGGAAGCCCCATGATGTTAATCGGGTCTTGATTCGCTTGACGCTGCTG | 4.01 | 4.13 | 2.15 | 5.38 | 4.02 | 3.77 | 
CCGATTAACATCAGGAAGGTCCCTGATGTTAATCGGGTCTTGATTCGCTTGACGCTGCTG | 3.51 | 2.97 | 1.09 | 1.64 | 5.37 | 2.52 | 
CCGATTAACATCAGGATATCCCCTGATGTTAATCGGGTCTTGATTCGCTTGACGCTGCTG | 8.1 | 7.01 |  | 7.25 | 7.17 | 5.46 | 3.66
CCGATTAACATCAAGGGACTTCCTGATGTTAATCGGGTCTTGATTCGCTTGACGCTGCTG | 6.06 | 7.09 |  | 7.2 | 6.58 | 5.08 | 1.07
CCGATTAACATCAGGGATTGCCCTGATGTTAATCGGGTCTTGATTCGCTTGACGCTGCTG | 4.32 | 3.8 | 1.87 | 5.25 | 6.11 | 2.54 | 
CCGATTAACATCAGGTAATTTTATGATGTTAATCGGGTCTTGATTCGCTTGACGCTGCTG | 1.38 | 3.29 | 5.66 | 3.58 | 2.95 | 4.06 | 
CCGATTAACATCAAAACACCCCTTGATGTTAATCGGGTCTTGATTCGCTTGACGCTGCTG | 3.63 | 2.54 |  | 4.19 | 4.03 | 4.32 | 2
CCGATTAACATCAAAAAAGTACCTGATGTTAATCGGGTCTTGATTCGCTTGACGCTGCTG | 4.63 | 7.84 | 11.4 | 9.37 | 5.47 | 5.8 | 
CCGATTAACATCAGGGACTTTACTGATGTTAATCGGGTCTTGATTCGCTTGACGCTGCTG | 5.17 | 6.47 | 6.59 | 7.99 | 6.61 | 5.06 | 
CCGATTAACATCAGGAAATTACCTGATGTTAATCGGGTCTTGATTCGCTTGACGCTGCTG | 1.96 | 4.03 | 5.26 | 4.76 | 5.23 | 3.82 | 
CCGATTAACATCAGAGAAGCCCCTGATGTTAATCGGGTCTTGATTCGCTTGACGCTGCTG | 4.39 | 5.41 | 4.05 | 3.44 | 5.35 | 4.67 | 
CCGATTAACATCAGAAAAATACCTGATGTTAATCGGGTCTTGATTCGCTTGACGCTGCTG | 1.31 | 2.43 | 3.74 | 4.9 | 3.17 | 3.16 | 
CCGATTAACATCAAAAAAACCCTTGATGTTAATCGGGTCTTGATTCGCTTGACGCTGCTG | 4.62 | 5.48 |  | 6.8 | 6.78 | 5.45 | 1.11
CCGATTAACATCAGAAAAGTACCTGATGTTAATCGGGTCTTGATTCGCTTGACGCTGCTG | 3.82 | 6.4 | 9.87 | 8.45 | 4.69 | 6.05 | 
CCGATTAACATCAGGCAAGCCCCTGATGTTAATCGGGTCTTGATTCGCTTGACGCTGCTG | 2.62 | 2.83 | 1.38 | 2.46 | 5.11 | 3.36 | 
CCGATTAACATCAAAGAAGTCCCTGATGTTAATCGGGTCTTGATTCGCTTGACGCTGCTG | 5.78 | 6.68 | 6.97 | 5.18 | 5.56 | 5.29 | 
CCGATTAACATCAGGGACGCCCCTGATGTTAATCGGGTCTTGATTCGCTTGACGCTGCTG | 6.59 | 5.71 |  | 7.12 | 7.88 | 4.5 | 1.13
CCGATTAACATCAGGGGGGGACATGATGTTAATCGGGTCTTGATTCGCTTGACGCTGCTG | 5.67 | 5.09 |  | 3.75 | 4.34 | 4.11 | 7.08
CCGATTAACATCAAAAGCCCCCCTGATGTTAATCGGGTCTTGATTCGCTTGACGCTGCTG | 5.96 | 6 |  | 8.42 | 6.73 | 5.72 | 4.6
CCGATTAACATCAAGAAAATCCCTGATGTTAATCGGGTCTTGATTCGCTTGACGCTGCTG | 5.56 | 5.43 |  | 6.64 | 5.58 | 4.6 | 2.27
CCGATTAACATCAGAAATTACCCTGATGTTAATCGGGTCTTGATTCGCTTGACGCTGCTG | 3.88 | 6.24 |  | 4.39 | 5.95 | 4.72 | 2.87
CCGATTAACATCATGTATGCCCCTGATGTTAATCGGGTCTTGATTCGCTTGACGCTGCTG | 1.68 | 1.71 |  | 1.12 | 2.51 | 1.27 | 1.24
CCGATTAACATCAGAGTATCCCCTGATGTTAATCGGGTCTTGATTCGCTTGACGCTGCTG | 5.9 | 4.9 |  | 3.14 | 3.98 | 4.2 | 4.05
CCGATTAACATCACGGGGTTTTCTGATGTTAATCGGGTCTTGATTCGCTTGACGCTGCTG | 6.68 | 6.13 |  | 8.05 | 5.9 | 5.61 | 2.98
CCGATTAACATCAGGGGACCCCCTGATGTTAATCGGGTCTTGATTCGCTTGACGCTGCTG | 9.65 | 6.03 |  | 10.7 | 8.56 | 5.4 | 4.17
